Experimental findings from PubChem BioAssay (NCATS) are described below.

Assay [1] deals with Muscarinic acetylcholine receptor M1 (Rattus norvegicus) (UniProt P08482). Kind of assay: qHTS Assay for Antagonists of Acetylcholine Muscarinic M1 Receptor: Measurement of IP-One Response (AID 944). Also: nearly all actives have a fitted effect of over 75% in size. Conditions: CHO-M1 cells, IP-One HTRF, antagonist mode; series mostly up to 46.1 µM. The gist of the method: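 Steps: plate transfected CHO-M1 cells overnight; add test compound, 10 min; add carbachol (200 nM, EC80) in stimulation buffer with LiCl; incubate 30 min; add labelled IP1 tracer and anti-IP1 antibody in lysis buffer; read HTRF after 10 min.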
For orientation: qHTS replaces the single test concentration by a dilution series.

Assay [2] concerns the target Pyruvate kinase (Leishmania mexicana) (UniProt Q27686). Description: qHTS Validation Assay for Inhibitors of Leishmania Mexicana Pyruvate Kinase (AID 945). Conditions: purified L. mexicana pyruvate kinase, enzyme activity, E451W mutant enzyme; series mostly up to 57.5 µM. An excerpt:
(§1) NIH Molecular Libraries Screening Centers Network [MLSCN]
(§2) NIH Chemical Genomics Center [NCGC]
PI names: Malcom Walkinshaw, Hugh Morgan and Linda Gilmore
University of Edinburgh, Edinburgh, UK
Species of Leishmania are responsible for a wide spectrum of diseases throughout the tropics and subtropics, ranging from self-healing ulcers to highly disfiguring lesions and serious, often lethal visceral diseases, such as kala-azar. In Leishmania spp. it has been shown that both sugar uptake and gluconeogenesis are necessary to synthesize sufficient hexose-phosphate required for the production of glycoconjugates and the intracellular polysaccharide mannan which are essential for both replication and virulence of the parasites. Therefore, most of the enzymes participating in glycolysis and gluconeogenesis are expected to be essential (Naderer et al., 2006). […]
Three uL of substrate mix (final concentrations, 50 mM imidazole pH 7.2, 50 mM KCl, 7 mM MgCl2, 0.5 mM PEP, 0.1 mM ADP, 0.01% Tween 20, 0.05% BSA) was dispensed into white solid medium binding Greiner 1536 well plates. […] Two uL of detection and kinase stop mix (PKLight, Lonza) was added, and luminescence read by a ViewLux (Perkin Elmer) at 2 second exposure/plate using 2x binning. […]

Assay [3] is described as follows: Confirmation and Secondary Assay for Modulators of Hemoglobin Beta Chain Splicing at IVS2 705 locus (AID 930).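 Also: HeLa cells stably expressing the EGFP-705 splicing reporter.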 Conditions: HeLa EGFP-705 splicing reporter, GFP fluorescence, 48 h; series mostly up to 46.1 µM. The method, boiled down: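 Assay measures total GFP intensity per well in HeLa EGFP-705 cells after 2 days with compound; mis-splicing normally truncates EGFP, so fluorescence indicates corrected splicing.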

Assay [4] concerns the target Pyruvate kinase PKM (Homo sapiens) (UniProt P14618). Kind of assay: qHTS Assay for Activators of Human Muscle Pyruvate Kinase (AID 954; active = well fitted curve in the direction sought with a large enough effect, not every such curve was filed as active). Particulars: purified human muscle pyruvate kinase, luciferase-coupled luminescence, 1 h; series mostly up to 57.5 µM. The gist of the method:
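Reaction: 0.1 nM purified PKM2 with 0.5 mM phosphoenolpyruvate and 0.1 mM ADP, room temperature, 1 h. Readout: luciferase-based ATP luminescence after stop reagent. Activators judged against a 0.3 nM enzyme column.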

A short description of assay [5]: MultiTox-Fluor Cytotoxicity Assay - LYMP1-001 - Dead Cells (AID 946).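 Also: cells exposed to compound for 16 h.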 Conditions: LYMP1-001 lymphoblastoid cells, dead-cell protease fluorescence; series mostly up to 92.2 µM. The method, boiled down:
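Seed 2500 LYMP1-001 cells/well, incubate 5 hr at 37 C; add compound, 16 hr at 37 C; add MultiTox-Fluor reagent, 60 min RT; read dead-cell fluorescence Ex/Em=485/520. Normalize to DMSO and 15 uM tetraoctylammonium bromide.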

Assay [6] in a line: MultiTox-Fluor Cytotoxicity Assay - LYMP1-001 - Live Cells (AID 947). Conditions: LYMP1-001 lymphoblastoid cells, live-cell protease fluorescence viability; series mostly up to 92.2 µM.
From the text: as §2, §1
National Institutes of Environmental Health Sciences [NIEHS]
National Toxicology Program [NTP]
We have developed a 1536-well cell-based assay for quantitative high throughput screening (qHTS) against a number of cell lines to determine in vitro cytotoxicity of small molecules. This particular assay uses a human lymphoblastoid cell line (LYMP1-001) purchased from Coriell Institute.
NCGC Assay Protocol Summary:
The MultiTox-Fluor Cytotoxicity Assay (Promega) is a homogeneous method to simultaneously measure the relative number of live and dead cells in culture by detecting changes in cell membrane integrity. There are two fluorogenic peptide substrates in the assay reagent. Viable cells are determined when the cell-permeant substrate (GF-AFC) enters the cell and is cleaved by protease from live cells resulting in liberated fluorophore. […] The dead cells are determined by using fluorogenic cell-impermeant peptide substrate (bis-AAF-R110) which cleaved by dead cell proteases leaking from damaged cell membrane.
Using the MultiTox-Fluor Cytotoxicity Assay, the relative number of live cells was measured in the lymphoblastoid cell line with complete culture medium following compound treatment for 16 hours. […] AC50 values were determined from concentration-response data modeled with the standard Hill equation. […]

A short description of assay [7]: Cell Viability - LYMP1-002 - Assay at 16 hr (AID 948). Conditions: LYMP1-002 lymphoblastoid cell viability; series mostly up to 92.2 µM. The method, boiled down:
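In this qHTS, lymphoblastoid LYMP1-002 cells (human) receive compounds for 16 hr at 37 C. Viability is taken from CellTiter-Glo ATP luminescence, and AC50 derives from standard Hill fits.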

Assay [8] can be described thus: MultiTox-Fluor Cytotoxicity Assay - LYMP1-002 - Live Cells (AID 955). Conditions: LYMP1-002 lymphoblastoid live-cell protease fluorescence viability; series mostly up to 46.1 µM. The method, boiled down: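 Cytotoxicity in the human lymphoblastoid line LYMP1-002 is measured as loss of live-cell protease activity after 16 h treatment in complete culture medium. AC50 is derived from Hill-equation fits of qHTS concentration-response data.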

Assay [9] in a line: MultiTox-Fluor Cytotoxicity Assay - LYMP1-002 - Dead Cells (AID 960).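 Also: cells exposed to compound for 16 h at 37 °C; nearly all actives have a fitted effect of over 60% in size.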 Particulars: LYMP1-002 lymphoblastoid cells, dead-cell protease fluorescence; series mostly up to 46.1 µM. The method, boiled down:
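Acute cytotoxicity in a human lymphoblastoid line is scored as rising dead-cell protease signal after 16 hr exposure at 37 C, measured fluorometrically (485/520).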

A short description of assay [10]: MultiTox-Fluor Cytotoxicity Assay - LYMP1-003 - Dead Cells (AID 961).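 Also: cells exposed to compound for 16 h at 37 °C; nearly all actives have a fitted effect of over 70% in size.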 Particulars: LYMP1-003 lymphoblastoid cells, dead-cell protease fluorescence; series mostly up to 92.2 µM. The gist of the method: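 LYMP1-003 lymphoblastoid, 2500 cells/well, 5 hr settle then 16 hr cpd at 37 C; MultiTox-Fluor reagent 60 min RT; Ex/Em 485/520 dead-cell signal; norm. DMSO = 0%, 15 uM tetraoctylammonium bromide = 100%; Hill AC50.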

Records with an inconclusive call do not appear. Active and inactive are the calls of the source. Unless noted, calls follow the shape of the dose curve; as a rule, active = well fitted curve in the direction sought with a large enough effect; inconclusive = small, poorly fitted or top-dose-only effect, or another doubt; inactive = no such curve, though single readings can be large; an effect the other way counts as inactive or inconclusive.

Sequence of Pyruvate kinase (Leishmania mexicana) (Q27686 2-499 E452W): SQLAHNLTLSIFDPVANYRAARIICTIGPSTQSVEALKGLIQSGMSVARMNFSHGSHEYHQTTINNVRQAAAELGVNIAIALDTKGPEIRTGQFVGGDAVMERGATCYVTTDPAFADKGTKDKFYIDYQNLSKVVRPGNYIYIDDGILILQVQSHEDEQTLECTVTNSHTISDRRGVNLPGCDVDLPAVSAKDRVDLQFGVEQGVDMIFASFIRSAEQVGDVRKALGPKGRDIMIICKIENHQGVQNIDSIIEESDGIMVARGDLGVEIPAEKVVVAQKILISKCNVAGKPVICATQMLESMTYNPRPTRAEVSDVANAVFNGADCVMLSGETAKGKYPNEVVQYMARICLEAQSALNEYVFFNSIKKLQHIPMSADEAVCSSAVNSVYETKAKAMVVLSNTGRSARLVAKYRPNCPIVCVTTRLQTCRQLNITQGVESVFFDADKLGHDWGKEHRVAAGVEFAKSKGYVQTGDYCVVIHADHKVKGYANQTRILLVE
Sequence of Pyruvate kinase PKM (Homo sapiens) (P14618 whole entry, looked up): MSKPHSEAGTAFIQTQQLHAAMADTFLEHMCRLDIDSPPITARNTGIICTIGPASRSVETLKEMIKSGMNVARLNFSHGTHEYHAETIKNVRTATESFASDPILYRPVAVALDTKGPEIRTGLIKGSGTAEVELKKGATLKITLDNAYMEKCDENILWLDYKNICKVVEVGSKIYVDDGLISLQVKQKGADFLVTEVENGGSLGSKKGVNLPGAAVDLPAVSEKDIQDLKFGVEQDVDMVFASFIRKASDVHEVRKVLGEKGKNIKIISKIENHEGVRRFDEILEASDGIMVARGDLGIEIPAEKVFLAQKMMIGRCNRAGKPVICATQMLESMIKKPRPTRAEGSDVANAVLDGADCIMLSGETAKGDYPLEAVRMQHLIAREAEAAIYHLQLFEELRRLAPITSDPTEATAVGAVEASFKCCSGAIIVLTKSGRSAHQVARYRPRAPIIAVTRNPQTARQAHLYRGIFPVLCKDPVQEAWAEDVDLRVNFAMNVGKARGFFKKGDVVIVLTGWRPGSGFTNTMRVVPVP
Sequence of Muscarinic acetylcholine receptor M1 (Rattus norvegicus) (P08482 whole entry, looked up): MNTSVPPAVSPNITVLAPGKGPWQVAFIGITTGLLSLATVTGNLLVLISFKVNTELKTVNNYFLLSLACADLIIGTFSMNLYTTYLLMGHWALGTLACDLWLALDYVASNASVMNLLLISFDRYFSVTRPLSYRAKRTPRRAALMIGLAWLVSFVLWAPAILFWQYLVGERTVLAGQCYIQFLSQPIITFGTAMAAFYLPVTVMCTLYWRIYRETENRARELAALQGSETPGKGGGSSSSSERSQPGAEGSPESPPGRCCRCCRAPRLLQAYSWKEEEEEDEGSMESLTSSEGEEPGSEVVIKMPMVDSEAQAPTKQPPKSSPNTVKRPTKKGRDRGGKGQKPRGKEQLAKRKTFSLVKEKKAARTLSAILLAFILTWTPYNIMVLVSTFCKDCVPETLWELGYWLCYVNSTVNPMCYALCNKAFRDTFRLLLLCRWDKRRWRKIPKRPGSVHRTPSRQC

As for `COc1ccc2c(c1OC)C(=O)OC2[C@H]1c2c(cc3c(c2OC)OCO3)CCN1C` (stereo not given in full), the result in assay [1] and in assay [2] was inactive.
As to `COc1ccc(C(C)=O)c(O)c1`, in assay [3], the outcome was inactive.
Still for that read-out and setting: the entry for `Cc1ccc(O)c(C(CCN(C(C)C)C(C)C)c2ccccc2)c1` (stereo not given) is “inactive”; for `CC(Cc1ccc(O)c(O)c1)(NN)C(=O)O` (stereo not given) it is “inactive”.
In the case of `CN(C)CC[C@H](c1ccc(Cl)cc1)c1ccccn1`, the compound was classed as inactive in [2] and in assay [4].
Turning to `Oc1cc2c(cc1O)C1c3ccc(O)c(O)c3OCC1(O)C2` (stereo not given), the compound was classed as inactive in assay [3].
`CCC(C(=O)O)C1CCC(C)C(C(C)C(O)C(C)C(=O)C(CC)C2OC3(C=CC(O)[C@@]4(CC[C@](C)(C5CC[C@@](O)(CC)C(C)O5)O4)O3)C(C)CC2C)O1` (stereo not given in full): the compound was called inactive in assay [3].
The same measure, in the same setting: the entry for `C[C@@]12C(=O)OC(=O)[C@@]1(C)C1CCC2O1` is “inactive”.
On to `CCCCCCCCCCCC(CC1OC(=O)C1CCCCCC)OC(=O)C(CC(C)C)NC=O` (stereo not given), for which the compound was called inactive in [3].
In the case of `OCC(O)C(O)C(O)CO` (stereo not given), the compound was called inactive in assay [3].
Consider `Cc1cc(O)c2c(c1)C(=O)c1cccc(O)c1C2=O`, for which the result in [3], in assay [5], in [6], in assay [7], in assay [8] and in assay [9] was inactive. For the same compound, the outcome in assay [10] was inactive.
Regarding `c1coc(CNc2ncnc3nc[nH]c23)c1`, the compound was called inactive in [3].
